# Inconclusive results are not listed. Activity calls are given as the source filed them. The call rests on the fitted dose curve; in most records, active means well fitted cell-killing curve with a large enough effect; inconclusive means small, poorly fitted or top-dose-only effect, or effect the other way; inactive means no such curve, though single readings can be large or run the other way.
# Assay: Quantitative High-Throughput drug screen in 47 multiple myeloma cell lines against the NCATS MIPE library collection: MMM1_PLB cell viability assay (AID 1918976); further: nearly all actives have a fitted effect of over 35% in size
# Conditions: MMM1 myeloma cells viability, CellTiter-Glo, 48 h; series mostly up to 45.8 µM
# From the text: PI: Beverly A. Mock Ph.D.
# Laboratory of Cancer Biology and Genetics,
# Center for Cancer Research, National Cancer Institute,
# National Institute of Health, Bethesda, Maryland
# Drug resistance and disease progression are common in multiple myeloma (MM) patients, underscoring the need for new therapeutic combinations. […] We hypothesized that effective combinations would reduce MYC expression and enhance p16 activity. […] These preclinical data identify potentially useful drug combinations for evaluation in drug-resistant MM and reveal potential mechanisms of combined drug sensitivity.
# Described herein is the primary MIPE qHTS used to cherrypick compounds. Validated compounds were then further tested for potential synergistic activiy.
# [1] Peat TJ, Gaikwad SM, Dubois W, Gyabaah-Kessie N, Zhang S, Gorjifard S, Phyo Z, Andres M, Hughitt VK, Simpson RM, Miller MA, Girvin AT, Taylor A, Williams D, D'Antonio N, Zhang Y, Rajagopalan A, Flietner E, Wilson K, Zhang X, Shinn P, Klumpp-Thomas C, McKnight C, Itkin Z, Chen L, Kazandijian D, Zhang J, Michalowski AM, Simmons JK, Keats J, Thomas CJ, Mock BA. Drug combinations identified by high-throughput screening promote cell cycle transition and upregulate Smad pathways in myeloma. Cancer Lett. 2023 Aug 1;568:216284. doi: 10.1016/j.canlet.2023.216284. Epub 2023 Jun 24. PMID: 37356470; PMCID: PMC10408729.
# SEQUENCE No. (e.g., 1, 2, 3, etc.); […] (e.g., Cells, Incubation, Reagent, etc.); VALUE and DESCRIPTION.
# 1; Cells; 5 uL; white, solid bottom 1536-well Greiner assay plate.
# 2; Compounds; 23 nL; Kalypsis pin tool (Wako USA) equipped with a 1536-well pin head to transfer to the assay plates.
# 3; Incubation; 48 hours; 37C incubation.
# 4; Reagent;5uL; CellTiter Glo (Promega).
# 5; Detector; 425V; Luminescence; Viewlux PerkinElmer.
# NOTES (numbers refer to Sequence numbers above)
# 1. The cell-based screening methods employed in this study were like those previously published. Briefly, the corresponding myeloma cell lines were screened in 1,536-well plates with 500 cells, 5-uL per well for inhibition of cell viability (assessed by measuring ATP levels with CellTiterGlo).
# 2. NCATS MIPE 4.0 library of approved and investigational drugs were added using the Kalypsis pin tool. Wells treated with DMSO only for 100% viability and media only for 0% viability were used as controls.
# 3. The assay plates were covered and incubated for 48 hours in a 37C, 5% CO2 incubator with controlled humidity.
# 4. After 48 hours, CellTilter-GloTM luminescent substrate mix (Promega) reagent was added to the assay plate and plates we incubated for 5 min at room temperature.
# 5. Signal was measured as median relative luminescence units on a ViewLux (PerkinElmer) multiplate reader.
# [1] Heske CM, Davis MI, Baumgart JT, Wilson K, Gormally MV, Chen L, Zhang X, Ceribelli M, Duveau DY, Guha R, Ferrer M, Arnaldez FI, Ji J, Tran HL, Zhang Y, Mendoza A, Helman LJ, Thomas CJ. Matrix Screen Identifies Synergistic Combination of PARP Inhibitors and Nicotinamide Phosphoribosyltransferase (NAMPT) Inhibitors in Ewing Sarcoma. Clin Cancer Res. 2017 Dec 1;23(23):7301-7311. doi: 10.1158/1078-0432.CCR-17-1121. Epub 2017 Sep 12. PMID: 28899971; PMCID: PMC6636827.
# Potency means the concentration at half of the fitted maximal effect.
row,SMILES,Potency
1,CC[C@H](C)C(=O)O[C@H]1C[C@@H](C)C=C2C=C[C@H](C)[C@H](CC[C@@H]3C[C@@H](O)CC(=O)O3)[C@H]21,14.8 µM (active)
2,CC1=CC(=O)c2ccccc2C1=O,8.33 µM (active)
3,COc1ccc2cc3[n+](cc2c1OC)CCc1cc2c(cc1-3)OCO2,6.62 µM (active)
4,CCCCc1oc2ccc(NS(C)(=O)=O)cc2c1C(=O)c1ccc(OCCCN(CCCC)CCCC)cc1,7.43 µM (active)
5,CN1CCCC(n2nc(Cc3ccc(Cl)cc3)c3ccccc3c2=O)CC1 (stereo not given),8.33 µM (active)
6,COC(=O)Nc1nc2ccc(Sc3ccccc3)cc2[nH]1,18.7 µM (active)
7,CNCC[C@H](Oc1cccc2ccccc12)c1cccs1,29.6 µM (active)
8,Nc1nc(N)nc(-c2cc(Cl)ccc2Cl)n1,0.0526 µM (active)
9,CC(C)C[C@H](NC(=O)[C@H](CCc1ccccc1)NC(=O)CN1CCOCC1)C(=O)N[C@@H](Cc1ccccc1)C(=O)N[C@@H](CC(C)C)C(=O)[C@@]1(C)CO1,0.0833 µM (active)
10,OC(Cn1cncn1)(Cn1cncn1)c1ccc(F)cc1F,10.5 µM (active)
11,CO[C@@]12[C@H](COC(N)=O)C3=C(C(=O)C(C)=C(N)C3=O)N1C[C@@H]1N[C@@H]12,23.5 µM (active)
12,CC(C)(C#N)c1cc(Cn2cncn2)cc(C(C)(C)C#N)c1,1.32 µM (active)
13,O=C(O)c1cccnc1,1.48 µM (active)
14,CC(C)Cn1cnc2c(N)nc3ccccc3c21,16.6 µM (active)
15,COC(=O)Nc1nc2ccc(S(=O)c3ccccc3)cc2[nH]1 (stereo not given),inactive
16,C1CCC(C(CC2CCCCN2)C2CCCCC2)CC1 (stereo not given),8.33 µM (active)
17,Nc1nc(F)nc2c1ncn2[C@@H]1O[C@H](CO)[C@@H](O)[C@@H]1O,0.469 µM (active)
18,COc1ccc(-c2ccc3cc(C(=O)O)ccc3c2)cc1C12CC3CC(CC(C3)C1)C2,2.64 µM (active)
19,Oc1c(Cl)cc(Cl)c2cccnc12,16.6 µM (active)
20,COc1cc([C@@H]2c3cc4c(cc3[C@H](O)[C@H]3COC(=O)[C@H]23)OCO4)cc(OC)c1OC,inactive

row,SMILES,Potency
1,CN(CCOc1ccc(CC2SC(=O)NC2=O)cc1)c1ccccn1 (stereo not given),14.8 µM (active)
2,COc1cc(NCc2ccc3nc(N)nc(N)c3c2C)cc(OC)c1OC,8.33 µM (active)
3,Cc1onc(-c2ccccc2Cl)c1C(=O)N[C@@H]1C(=O)N2[C@@H]1SC(C)(C)[C@@H]2C(=O)O,inactive
4,Cn1nnc2c(C(N)=O)ncn2c1=O,inactive
5,OCc1ccc(-c2nn(Cc3ccccc3)c3ccccc23)o1,1.05 µM (active)
6,CNC(=O)c1cc(Oc2ccc(NC(=O)Nc3ccc(Cl)c(C(F)(F)F)c3)cc2)ccn1,16.6 µM (active)
7,COc1cc2ncnc(Nc3cccc(Cl)c3)c2cc1OC,11.8 µM (active)
8,CCN1CCCC1CNC(=O)c1cc(S(N)(=O)=O)ccc1OC (stereo not given),inactive
9,Cc1ccc(S(=O)(=O)N[C@@H](Cc2ccccc2)C(=O)CCl)cc1,20.9 µM (active)
10,NCCCC(O)(P(=O)(O)O)P(=O)(O)O,inactive
11,CCc1c2c(nc3ccc(OC(=O)N4CCC(N5CCCCC5)CC4)cc13)-c1cc3c(c(=O)n1C2)COC(=O)[C@]3(O)CC,0.935 µM (active)
12,Nc1[nH]c(=O)ncc1F,8.33 µM (active)
13,CC(C)(C)NC(=O)[C@H]1CC[C@H]2[C@@H]3CC[C@H]4NC(=O)C=C[C@]4(C)[C@H]3CC[C@]12C,inactive
14,NC1(c2ccc(-c3nc4ccn5c(=O)[nH]nc5c4cc3-c3ccccc3)cc2)CCC1,0.332 µM (active)
15,CC1CC2C3CCC4=CC(=O)C=C[C@]4(C)[C@@]3(F)[C@@H](O)C[C@]2(C)[C@@]1(O)C(=O)CO (stereo not given in full),0.0264 µM (active)
16,O[C@@H](CNC[C@H](O)[C@H]1CCc2cc(F)ccc2O1)[C@@H]1CCc2cc(F)ccc2O1,23.5 µM (active)
17,CC(C)NCC(O)c1ccc(NS(C)(=O)=O)cc1 (stereo not given),2.09 µM (active)
18,CCOC(=O)[C@H](CCc1ccccc1)N[C@H]1CCc2ccccc2N(CC(=O)O)C1=O,18.7 µM (active)
19,COc1ccc(C(=O)CC(=O)c2ccc(C(C)(C)C)cc2)cc1,4.69 µM (active)
20,CC(C)(C)C(=O)OCOP(=O)(COCCn1cnc2c(N)ncnc21)OCOC(=O)C(C)(C)C,18.7 µM (active)

# — PubChem BioAssay (NCATS)
